Laboratory results reported in PubChem BioAssay (NCATS).
Unmarked numbers belong to inactive results. Records with an inconclusive call do not appear. The source made the active and inactive calls. Unless noted, the call rests on the fitted dose curve; in most records, active means well fitted curve in either direction with a large enough effect (not every such curve was filed as active); inconclusive means small, poorly fitted or top-dose-only effect, or another doubt; inactive means flat fitted curve, though single readings scatter.

Tests used:
[1] = AP1 Signaling Pathway (AID 357); conditions: ME-180 AP-1-bla reporter, EGF-induced, beta-lactamase ratio, 5 h; at 17.2 µM (top of the series) unless noted;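 further: ME-180 reporter cells stimulated with EGF at its EC50 level; on the % scale 0 is the no-effect control and ±100 the full control effect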
Summary of the method: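 In this screen, ME-180 cells in Opti-MEM with 0.5% dialyzed FBS received EC50 EGF and compound titrations for 5 h. AP-1 reporter beta-lactamase was detected via CCF4 ratio, giving AC50 for positive and negative modulators.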

[2] = NFAT Signaling Pathway (AID 444); conditions: Jurkat NFAT-bla M1, carbachol, beta-lactamase ratio, 5 h; at 17.2 µM (top of the series) unless noted;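 further: carbachol stimulus at about its EC50 of 1 µM final; on the % scale 0 is the no-effect control and ±100 the full control effect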
Summary of the method: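 Jurkat cells with NFAT-driven β-lactamase reporter and co-expressed M1 receptor, stimulated with carbachol (final 1 uM, ~EC50), compound titration, 5 h at 37 °C. CCF4 loaded 1 h at RT; 460/530 nm ratio gave %activity and AC50.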

[3] = Stat Signaling Pathway (AID 446); conditions: ME-180 (cervical carcinoma) SIE beta-lactamase reporter, IL-6 stimulated, 5 h; at 17.2 µM (top of the series) unless noted;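 further: ME-180 cervical cancer cells given 40 pM IL-6 alongside compound; SIE-controlled beta-lactamase reporter measured as 460/530 nm FRET emission ratio; on the % scale 0 is the no-effect control and ±100 the full control effect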
Summary of the method: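 FRET read-out (405 nm excitation, 460/530 nm emission) of a beta-lactamase reporter under a STAT-inducible element in ME-180 cervical carcinoma cells. Cells with compound receive 40 pM IL-6 for 5 h. Values are normalised to AC90 stimulation and AC90 JAK-inhibitor controls.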

[4] = molecular target: Glucocorticoid receptor (Homo sapiens) (UniProt P04150); experiment: GR-GFP Redistribution (AID 450;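 active means compounds whose dose series gives a full or clear partial fitted curve of increased nuclear translocation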; further: potency means the concentration at half of the fitted maximal effect)
Chain of Glucocorticoid receptor (Homo sapiens) (P04150 whole entry, looked up): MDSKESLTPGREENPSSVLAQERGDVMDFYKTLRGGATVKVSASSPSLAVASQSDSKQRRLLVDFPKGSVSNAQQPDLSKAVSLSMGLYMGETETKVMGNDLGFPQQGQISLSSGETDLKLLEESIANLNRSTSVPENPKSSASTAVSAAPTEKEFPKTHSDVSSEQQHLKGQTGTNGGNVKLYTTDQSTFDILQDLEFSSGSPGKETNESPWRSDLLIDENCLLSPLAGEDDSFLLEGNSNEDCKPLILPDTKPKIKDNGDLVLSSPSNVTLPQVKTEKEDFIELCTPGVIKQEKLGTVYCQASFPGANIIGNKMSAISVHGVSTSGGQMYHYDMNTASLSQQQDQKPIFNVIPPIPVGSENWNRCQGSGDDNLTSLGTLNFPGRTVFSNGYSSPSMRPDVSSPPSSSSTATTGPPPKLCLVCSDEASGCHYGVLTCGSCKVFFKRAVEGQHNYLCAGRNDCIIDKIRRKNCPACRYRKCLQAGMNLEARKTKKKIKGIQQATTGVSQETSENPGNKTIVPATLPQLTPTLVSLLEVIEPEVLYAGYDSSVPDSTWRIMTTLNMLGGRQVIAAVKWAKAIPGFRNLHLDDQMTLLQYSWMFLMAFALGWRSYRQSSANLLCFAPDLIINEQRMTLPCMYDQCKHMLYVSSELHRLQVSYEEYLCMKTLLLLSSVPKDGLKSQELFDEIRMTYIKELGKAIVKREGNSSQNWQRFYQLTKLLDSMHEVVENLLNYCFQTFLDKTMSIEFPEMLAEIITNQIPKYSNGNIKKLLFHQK

Structure (SMILES) | activity change, negative = inhibition [1] | activity change, negative = inhibition [2] | activity, negative = inhibition [3] | Potency [4]
Cc1cccc(C)c1OCC(O)CNS(=O)(=O)c1ccccc1C(=O)N1CCOCC1 (stereo not drawn) | -8.76% | 9% | 3.91% | > 20.6 µM
CCOC(=O)c1n[nH]c2ccccc12 | 7.22% | 0.11% | -6.98% | > 20.6 µM
Cc1ccc2c(c1)C(CCN)C(=O)N2Cc1ccccc1 (stereo not drawn) | 19.6% | -9.23% | 5.36% | > 20.6 µM
CCCOC(=O)C1[C@H]2C(=O)N(Cc3ccco3)C[C@]23C=C[C@H]1O3 (stereo partly drawn) | 0.485% | 2.35% | 4.93% | > 20.6 µM
Cn1c(NCc2cccnc2)nc2c1c(=O)n(Cc1ccccc1F)c(=O)n2C | -1.33% | -10.3% | -20.6% | > 20.6 µM
CC(C)NC(=O)N1CCOCCOCCN(C(=O)NC(C)C)CCOCCOCC1 | 8.52% | 0.977% | 0.97% | > 20.6 µM
O=C1CCC(=O)N1CN(C(=O)c1ccco1)c1ccc(Cl)c(Cl)c1 | -6.31% | -5.89% | 11.1% | > 20.6 µM
COc1ccc(/C(O)=C2/C(=O)C(=O)N(CCCN(C)C)C2c2ccco2)cc1Cl (stereo not drawn) | 9.29% | -5.99% | 4.09% | > 20.6 µM
O=C(CSc1nc2ccccc2s1)Nn1cnnc1 | 3.59% | 2.13% | 5.58% | > 20.6 µM
O=c1[nH]c2cnccc2n1-c1ccccc1 | -12.9% | -4.82% | 1.57% | > 20.6 µM
CC(=O)Nc1cc2c(cc1Br)OCCO2 | 0.764% | -0.709% | -0.829% | > 20.6 µM
COc1cccc(C2CC(c3ccccc3Cl)n3nc(N)nc3N2)c1 (stereo not drawn) | -5.25% | -4.65% | -3.07% | > 20.6 µM
Cc1ccc(C2/C(=C(\O)c3ccc4c(c3)OCCO4)C(=O)C(=O)N2CCCN(C)C)o1 (stereo not drawn) | 1.54% | -21.4% | -1.3% | > 20.6 µM
C=CCOc1nc2c(c(=O)n(C)c(=O)n2C)n1Cc1ccc(Cl)cc1 | -1.14% | -8.76% | -5.11% | > 20.6 µM
C=CCNc1nc(NCc2ccccc2)c(C#N)c2c1CN(C)CC2 | 23.1% | 5.41% | 25.2% | > 20.6 µM
Cn1cc(Br)cc2nc(C(F)(F)F)nc1-2 | -3.15% | -3.67% | 3.32% | > 20.6 µM
CC1=CC(c2ccccc2)n2nc(N3C(=O)C4CC=CCC4C3=O)nc2N1 (stereo not drawn) | 0.952% | 13.9% | 11.6% | > 20.6 µM
Cc1cc(N2C(=O)C(=O)/C(=C(/O)c3ccccc3)C2c2cccs2)no1 (stereo not drawn) | -22.3% | 19% | -21% | > 20.6 µM
CNC(=O)c1ncnnc1N(C)C(=O)NCc1ccccc1 | -4.45% | 4.03% | 0.797% | > 20.6 µM
CCOc1ccc(C2/C(=C(/O)c3ccc(OC)cc3)C(=O)C(=O)N2c2cc(C)on2)cc1OC (stereo not drawn) | -11.1% | -0.187% | -9.83% | > 20.6 µM
Cn1c(NCCN2CCCCC2)cc(=O)n(C)c1=O | 6.19% | -24.7% | 9.99% | > 20.6 µM
Cc1c(NC(=O)C(CC(=O)O)NCc2ccco2)c(=O)n(-c2ccccc2)n1C (stereo not drawn) | -3.94% | 5.18% | 1.34% | > 20.6 µM
Nc1nnnn1N=C1CCCCC1 | -7.36% | 0.933% | -8.04% | > 20.6 µM
COc1ccc2[nH]cc(C(=O)CN(C)CCc3ccc(OC)c(OC)c3)c2c1 | -10.3% | 11.6% | 6.57% | > 20.6 µM
COC(=O)c1ccc(CN(C(C)=O)c2ccccc2)o1 | 10.5% | -7.2% | 7.8% | > 20.6 µM
CC(=O)c1ccc(C#CC(C)(C)O)s1 | 6.06% | -7.12% | 2.81% | > 20.6 µM

Structure (SMILES) | activity change, negative = inhibition [1] | activity change, negative = inhibition [2] | activity, negative = inhibition [3] | Potency [4]
CC(=O)OCC(=O)[C@@]1(O)CC[C@H]2[C@@H]3CCC4=CC(=O)C=C[C@]4(C)[C@@]3(Cl)[C@@H](Cl)C[C@@]21C | 11.8% | -9% | -0.258% | 0.0078 µM (active)
CCC(=O)OC1=C2C(=Nc3c(c(=O)n(C)c(=O)n3C)C2c2ccccc2)c2ccccc21 (stereo not drawn) | 8.9% | -4% | 14.9% | > 20.6 µM
COc1cc(/C=N/n2nnnc2N)ccc1O | -2.54% | -23.8% | -1.69% | > 20.6 µM
COC(=O)C(NC(=O)c1ccccc1)(Nc1nc(C)cs1)C(F)(F)F (stereo not drawn) | 20% | 6.46% | -6.57% | > 20.6 µM
Cn1ncc2c(Nc3ccccc3Br)ncnc21 | 5.55% | 17% | -3.41% | > 20.6 µM
COc1ccc(CCNC2CC(C)N(C)CC2C)cc1OC (stereo not drawn) | 2.19% | -14.9% | 4.89% | > 20.6 µM
Cc1cc(=O)oc(C)c1C(=O)n1nc(C)c2c1C[C@@H]1[C@H]2C1(C)C | -2.2% | -1.13% | -1.83% | > 20.6 µM
CCOC(=O)c1cc2c(=O)n3ccccc3nc2n(Cc2ccccc2Cl)c1=N | -18.6% | 1.14% | 2.43% | > 20.6 µM
CCOC(=O)c1c(CN2CCN(C)CC2)n(C)c2cc(Br)c(OC)cc12 | 5.82% | 20.5% | -13% | > 20.6 µM
CCOC(=O)C(NC=O)(NC(C)(C)C)C(=O)OCC | -2.44% | 4.66% | 24.2% | > 20.6 µM
O=C1C2ON(c3ccccc3)C(c3ccncc3)C2C(=O)N1c1ccccc1 (stereo not drawn) | -0.837% | 3.71% | 1.91% | > 20.6 µM
CCOC(=O)c1c(NC(=O)CN2CCOCC2)sc2c1CC(C)(C)OC2 | -15.6% | 12.7% | -6.32% | > 20.6 µM
Cc1nc(Nc2ncc3c(n2)CC(C)(C)CC3=O)nc2ccccc12 | -5.98% | 10.6% | -25% | > 20.6 µM
CCNC(=O)N(C)c1nncnc1C(=O)NC | 5.47% | 2.38% | -6.45% | > 20.6 µM
COc1ccc(Nc2nc(Nc3ccc(OC)cc3)nc(-n3[nH]c(=O)c(C)c3C)n2)cc1 | 22.4% | -1.75% | 8.62% | > 20.6 µM
CC(C)CCNc1nc2c(cc1C#N)COC(C)(C)C2 | -23.1% | 4.17% | 4.4% | > 20.6 µM
CC(=O)N[C@H]1C[C@@H]1c1ccccc1 | 5.08% | -8.6% | 12.8% | > 20.6 µM
CCOc1ccccc1N1CCN(c2nc3ccccc3nc2C(C#N)C(=O)OC)CC1 (stereo not drawn) | -24.3% | -106% (active) | -16.5% | > 20.6 µM
Cc1nn(CC(N)=O)c(=O)c2ccccc12 | 11.8% | 0.254% | 9.04% | > 20.6 µM
COC(=O)c1cc(Br)c(=O)n(Cc2ccco2)c1 | 10.7% | -14.5% | -3.41% | > 20.6 µM
CCN1C(=O)CC(N2CCN(c3ccc(OC)cc3)CC2)C1=O (stereo not drawn) | 7.27% | 1.19% | 1.34% | > 20.6 µM
O=c1[nH]cnc2c1cnn2Cc1ccccc1 | 2.81% | -7.78% | 6.19% | > 20.6 µM
COc1ccc(-n2ncc3c(Nc4cccc(C)c4)ncnc32)cc1 | 1.56% | -11.9% | -27.7% | > 20.6 µM
CCOc1cccc(C2C(C#N)=C(N)Oc3cc(C)oc(=O)c32)c1OCC (stereo not drawn) | -17.6% | 9.73% | -12.7% | > 20.6 µM
COC(=O)c1c(C)[nH]c(C(=O)OCc2ccc(F)cc2)c1C | 14.7% | 5.66% | -8.92% | > 20.6 µM
CN1C(=O)CC(N2CCN(c3ccc(Cl)c(Cl)c3)CC2)C1=O (stereo not drawn) | 17.6% | 16.8% | 0.709% | > 20.6 µM
